Out of some 39,000 compounds screened, about 500 (1.3%) were called active. The list comes from a sample in which actives are over-represented; it also holds similar structures and randomly drawn compounds.
System: S. aureus RN4220
Assay: growth inhibition call (relative growth <= 0.2)
Conditions: 50 µM

| SMILES | growth inhibition call |
| --- | --- |
| CO[C@H](CN(C)C(=O)C1CCOCC1)[C@@H](C)CN(C(=O)Nc1ccc(C(F)(F)F)cc1)[C@H](C)CO | active |
| C[C@@H]1CN([C@H](C)CO)S(=O)(=O)c2ccc(C#Cc3ccc(F)cc3)cc2O[C@@H]1CN(C)C(=O)CN(C)C | inactive |
| C[C@@H]1CCCCO[C@H](CN(C)C(=O)Nc2cccc3ccccc23)[C@H](C)CN([C@@H](C)CO)C(=O)c2cc(NS(=O)(=O)c3ccc(Cl)cc3)ccc2O1 | inactive |
| C[C@H](CO)N1C[C@H](C)[C@H](CN(C)S(C)(=O)=O)Oc2cc(C#Cc3ccc(F)cc3)ccc2S1(=O)=O | inactive |
| CCCCC(=O)OCC(=O)[C@]1(O)Cc2c(O)c3c(c(O)c2[C@@H](O[C@H]2C[C@H](NC(=O)C(F)(F)F)[C@H](O)[C@H](C)O2)C1)C(=O)c1c(OC)cccc1C3=O | inactive |
| CCC(=O)Nc1ccc2ccccc2c1 | inactive |
| Cc1nn(C)c(COc2ccc(N3CCN(S(=O)(=O)N(C)C)CC3)cc2)c1-c1cccc2c(CCCOc3cccc4ccccc34)c(C(=O)O)n(CCN3CCNCC3)c12 | inactive |
| Cc1cccnc1[C@@H](NC(=O)C1CCN(Cc2ccc(Cl)c(Cl)c2)CC1)c1ccc(Cl)cc1 | inactive |
| C[C@@H]1CCCCO[C@H](CN(C)Cc2ccc(Cl)c(Cl)c2)[C@H](C)CN([C@@H](C)CO)C(=O)c2cc(NC(=O)Nc3ccc4c(c3)OCO4)ccc2O1 | inactive |
| C[C@H](CO)N1C[C@H](C)[C@H](CN(C)Cc2ccncc2)Oc2ccc(NC(=O)Nc3cccc4ccccc34)cc2CC1=O | inactive |
| COc1ccccc1CNC(=O)C[C@H]1C[C@H]2c3cc(NC(=O)NC4CCCC4)ccc3O[C@H]2[C@H](CO)O1 | inactive |
| Cc1ccc(S(=O)(=O)N(C)C[C@H]2Oc3c(NC(=O)C4CC4)cccc3C(=O)N([C@H](C)CO)C[C@@H]2C)cc1 | inactive |
| O=C(C[C@@H]1CC[C@H]2[C@@H](COC[C@H](O)CN2S(=O)(=O)c2ccccc2)O1)N[C@H]1CCN(Cc2ccccc2)C1 | inactive |
| Cc1cc(O)c(C=O)c(O)c1C(=O)O | inactive |
| CCN(CC)C(=S)SSC(=S)N(CC)CC | active |
| Cc1noc(C)c1S(=O)(=O)N(C)C[C@@H]1Oc2ccc(NC(=O)NC(C)C)cc2CC(=O)N([C@@H](C)CO)C[C@@H]1C | inactive |
| CC(C)(C)[S@@](=O)N1Cc2cc(C(=O)N[C@@H]3CCN(Cc4ccccc4)C3)nc(-c3cccc(-c4ccncc4)c3)c2[C@H]1CCO | inactive |
| Cc1noc(C)c1S(=O)(=O)N(C)C[C@@H]1OCCCC[C@@H](C)Oc2ccc(NC(=O)Nc3ccc(C(F)(F)F)cc3)cc2C(=O)N([C@@H](C)CO)C[C@@H]1C | inactive |
| Cc1ccc(S(=O)(=O)N(C)C[C@H]2Oc3ccc(NS(=O)(=O)c4c(C)noc4C)cc3CC(=O)N([C@@H](C)CO)C[C@H]2C)cc1 | inactive |
| CC(C)(Sc1cc(C(C)(C)C)c(O)c(C(C)(C)C)c1)Sc1cc(C(C)(C)C)c(OC(=O)CCC(=O)O)c(C(C)(C)C)c1 | inactive |
| Oc1ccc(C=Cc2cc(O)cc(O)c2)cc1 | inactive |
| NNCCc1ccccc1 | active |
| COC(=O)c1c2oc(c1C(=O)OC)C(=O)N(C)Cc1cn(nn1)C[C@@H](C)NC(=O)N[C@H](CO)CC2 | inactive |

| SMILES | growth inhibition call |
| --- | --- |
| COC(=O)c1cccnc1 | inactive |
| CC1=C(C(=O)O)N2C(=O)C(NC(=O)C(N)c3ccccc3)C2SC1 (centres undefined) | inactive |
| C=CC1=C(C(=O)O)N2C(=O)[C@@H](NC(=O)/C(=N/O)c3csc(N)n3)[C@H]2SC1 | active |
| C[C@@H]1CN([C@@H](C)CO)C(=O)c2cc(NC(=O)CCN3CCOCC3)ccc2O[C@H]1CN(C)S(=O)(=O)c1ccc(F)cc1 | inactive |
| C[C@@H]1CN([C@H](C)CO)C(=O)c2cc(NC(=O)Nc3ccc(F)cc3)ccc2O[C@@H](C)CCCCO[C@H]1CN(C)Cc1ccccc1 | inactive |
| C[C@H](O)C#Cc1cnc2c(c1)C(=O)N([C@@H](C)CO)C[C@@H](C)[C@H](CN(C)Cc1cncnc1)O2 | inactive |
| C[C@H](CO)N1C[C@H](C)[C@H](CN(C)Cc2ccccc2)Oc2ccc(NC(=O)Nc3ccc(C(F)(F)F)cc3)cc2C1=O | active |
| CN(C)[C@@H]1C(=O)C(C(=O)NCN2CCCC2)=C(O)[C@@]2(O)C(O)=C3C(=O)c4c(O)cccc4[C@@](C)(O)[C@H]3C[C@@H]12 | active |
| O=C(C[C@@H]1CC[C@@H]2[C@H](COC[C@@H](O)CN2C(=O)Nc2cccc(Cl)c2)O1)NCCCN1CCOCC1 | active |
| C[C@@H]1CN([C@@H](C)CO)C(=O)c2cc(NS(C)(=O)=O)ccc2O[C@H]1CN(C)C(=O)Nc1ccccc1 | inactive |
| C[C@H]1CN([C@@H](C)CO)C(=O)c2cc(NS(=O)(=O)c3cn(C)cn3)ccc2O[C@@H]1CN(C)S(=O)(=O)c1cn(C)cn1 | inactive |
| C[C@@H]1CN([C@H](C)CO)C(=O)c2cc(-c3ccncc3)cnc2O[C@H]1CN(C)C(=O)Nc1ccc2c(c1)OCO2 | inactive |
| CO[C@@H](CN(C)C(=O)Nc1ccc(C(F)(F)F)cc1)[C@H](C)CN(Cc1ccccc1Cl)[C@@H](C)CO | inactive |
| O=C1NCC(=O)N2[C@@H]1C[C@@H](C(=O)O)[C@H]2c1ccc(O)cc1 | inactive |
| CCC1OC(=O)C(C)C(OC2CC(C)(OC)C(O)C(C)O2)C(C)C(OC2OC(C)CC(N(C)C)C2O)C(C)(O)CC(C)C2NC(COCCOC)OC(C2C)C1(C)O (centres undefined) | active |
| C[C@H](CO)N1C[C@H](C)[C@@H](CN(C)Cc2ccc(C(=O)Nc3ccccc3N)cc2)Oc2c(NC(=O)c3nc4ccccc4s3)cccc2C1=O | inactive |
| CC(C)(Sc1cc(C(C)(C)C)c(O)c(C(C)(C)C)c1)Sc1cc(C(C)(C)C)c(O)c(C(C)(C)C)c1 | inactive |
| C[C@H]1CN([C@@H](C)CO)C(=O)c2cccc(NS(C)(=O)=O)c2O[C@@H]1CN(C)C(=O)Nc1ccc2c(c1)OCO2 | inactive |
| Cc1cc(C(=O)Nc2cccc3c2O[C@H](CN(C)Cc2ccc4c(c2)OCO4)[C@H](C)CN([C@@H](C)CO)C3=O)n(C)n1 | inactive |
| FC(F)(F)c1ccc(CSc2c[nH]c3ccccc23)cc1 | active |
| COc1ccccc1CNC(=O)C[C@H]1CC[C@H]2[C@@H](COC[C@H](O)CN2C(=O)Nc2ccc(Cl)cc2)O1 | active |
| CC(C)NC(=O)N(C)C[C@H]1Oc2ccc(NC(=O)Nc3ccc4c(c3)OCO4)cc2CC(=O)N([C@@H](C)CO)C[C@H]1C | inactive |
| N#C/C(=C\c1ccc(C(F)(F)F)cc1)c1c[nH]c2ccccc12 | inactive |

| SMILES | growth inhibition call |
| --- | --- |
| O=C(CCCCCC(=O)Nc1ccccc1O)N/N=C/C[P+](c1ccccc1)(c1ccccc1)c1ccccc1 | inactive |
| C[C@H]1N(c2cnn(C)c2)C(=O)COC12CCN(S(C)(=O)=O)CC2 | inactive |
| O=C1OC(CN2CCOCC2)CN1N=Cc1ccc([N+](=O)[O-])o1 (centres undefined) | active |
| CCCN(C)C[C@H]1OCCCC[C@@H](C)Oc2ccc(NC(=O)Nc3ccc(C(F)(F)F)cc3)cc2C(=O)N([C@@H](C)CO)C[C@H]1C | inactive |
| O=C(O)c1ccc(S(=O)(=O)N(Cl)Cl)cc1 | inactive |
| C[C@@H]1CCCCO[C@@H](CN(C)C(=O)Nc2ccc(C(F)(F)F)cc2)[C@H](C)CN([C@@H](C)CO)C(=O)c2cc(NC(=O)c3ccncc3)ccc2O1 | inactive |
| Cc1noc(C)c1NC(=O)Nc1cccc2c1O[C@H](CN(C)Cc1ccc(C(=O)Nc3ccccc3N)cc1)[C@@H](C)CN([C@H](C)CO)C2=O | inactive |
| COc1ccccc1NC(=O)C1=C(C)N=C(SCC(=O)Nc2ccccc2[N+](=O)[O-])C(C#N)[C@@H]1c1ccccc1F (some centres undefined) | inactive |
| CCC(=O)O[C@H]1[C@H](O[C@@H]2[C@@H](C)[C@H](O[C@H]3C[C@@](C)(OC)[C@@H](O)[C@H](C)O3)[C@@H](C)C(=O)O[C@H](CC)[C@@](C)(O)[C@H](O)[C@@H](C)C(=O)[C@H](C)C[C@@]2(C)O)O[C@H](C)C[C@@H]1N(C)C | inactive |
| Clc1ccc(C(Cn2ccnc2)OCc2c(Cl)cccc2Cl)c(Cl)c1.O=[N+]([O-])O (centres undefined) | inactive |
| COc1ccc(C#Cc2ccc3c(c2)[C@]2(C(=O)N3)[C@H](c3ccc(O)cc3)N3[C@H](c4ccccc4)[C@H](c4ccccc4)OC(=O)[C@H]3[C@@H]2C(=O)O)cc1 | inactive |
| Cc1cccc(OC[C@@H](O)CN)c1 | inactive |
| COc1ccc(S(=O)(=O)Nc2ccc3c(c2)CC(=O)N([C@@H](C)CO)C[C@@H](C)[C@@H](CN(C)C(=O)NC(C)C)O3)cc1 | inactive |
| CO[C@@H]1CN(C)C(=O)c2cc(NS(C)(=O)=O)ccc2OC[C@@H](C)N(C(=O)C2CCCCC2)C[C@H]1C | inactive |
| O=C(N[C@@H](c1ccc2c(c1)OCO2)c1ccccn1)C1CCN(CCOc2ccc(Cl)cc2Cl)CC1 | inactive |
| O=C(C[C@@H]1CC[C@H]2[C@@H](COC[C@@H](O)CN2C(=O)Nc2ccc(Cl)c(Cl)c2)O1)NCc1ccncc1 | active |
| COc1cccc(NC(=O)N[C@H]2C=C[C@@H](CC(=O)N3CCN(C)CC3)O[C@@H]2CO)c1 | inactive |
| CN1C(=O)c2cc(NC(=O)c3cccs3)ccc2OC[C@@H]2O[C@@H](CC(=O)NCCN3CCCCC3)CC[C@@H]21 | inactive |
| Cc1cc(C(=O)Nc2cccc3c2O[C@H](CN(C)C(=O)Nc2ccc4c(c2)OCO4)[C@H](C)CN([C@H](C)CO)C3=O)n(C)n1 | inactive |
| COc1ccc(NC(=O)Nc2cccc3c2O[C@@H](CN(C)S(C)(=O)=O)[C@H](C)CN([C@@H](C)CO)C3=O)cc1 | inactive |
| C[C@H](CO)N1C[C@H](C)[C@@H](CN(C)S(=O)(=O)c2cn(C)cn2)Oc2ccc(NC(=O)C3CC3)cc2C1=O | inactive |
| C=C1c2cccc(O)c2C(=O)[C@@H]2C(=O)[C@]3(O)C(=O)[C@@H](C(N)=O)C(=O)[C@@H](N(C)C)[C@@H]3[C@@H](O)[C@H]12 | inactive |
| Cc1ccc(C(=O)N(CCCN)[C@@H](c2nc3cc(Cl)ccc3c(=O)n2Cc2ccccc2)C(C)C)cc1 | active |

Reference: the antibiotic and cytotoxicity screens of Wong et al. (2023)
